We go through eleven compounds from PMC8159961, “Exploring protein hotspots by optimized fragment pharmacophores” (Nature Communications, 2021).

SMILES strings stand for the structures. Unmarked numbers belong to inactive results. The rule behind the calls is not given here.

Sequence of histone methyltransferase SET domain containing 2 (SETD2) (Q9BYW2 whole entry, looked up, the tested form may be a part): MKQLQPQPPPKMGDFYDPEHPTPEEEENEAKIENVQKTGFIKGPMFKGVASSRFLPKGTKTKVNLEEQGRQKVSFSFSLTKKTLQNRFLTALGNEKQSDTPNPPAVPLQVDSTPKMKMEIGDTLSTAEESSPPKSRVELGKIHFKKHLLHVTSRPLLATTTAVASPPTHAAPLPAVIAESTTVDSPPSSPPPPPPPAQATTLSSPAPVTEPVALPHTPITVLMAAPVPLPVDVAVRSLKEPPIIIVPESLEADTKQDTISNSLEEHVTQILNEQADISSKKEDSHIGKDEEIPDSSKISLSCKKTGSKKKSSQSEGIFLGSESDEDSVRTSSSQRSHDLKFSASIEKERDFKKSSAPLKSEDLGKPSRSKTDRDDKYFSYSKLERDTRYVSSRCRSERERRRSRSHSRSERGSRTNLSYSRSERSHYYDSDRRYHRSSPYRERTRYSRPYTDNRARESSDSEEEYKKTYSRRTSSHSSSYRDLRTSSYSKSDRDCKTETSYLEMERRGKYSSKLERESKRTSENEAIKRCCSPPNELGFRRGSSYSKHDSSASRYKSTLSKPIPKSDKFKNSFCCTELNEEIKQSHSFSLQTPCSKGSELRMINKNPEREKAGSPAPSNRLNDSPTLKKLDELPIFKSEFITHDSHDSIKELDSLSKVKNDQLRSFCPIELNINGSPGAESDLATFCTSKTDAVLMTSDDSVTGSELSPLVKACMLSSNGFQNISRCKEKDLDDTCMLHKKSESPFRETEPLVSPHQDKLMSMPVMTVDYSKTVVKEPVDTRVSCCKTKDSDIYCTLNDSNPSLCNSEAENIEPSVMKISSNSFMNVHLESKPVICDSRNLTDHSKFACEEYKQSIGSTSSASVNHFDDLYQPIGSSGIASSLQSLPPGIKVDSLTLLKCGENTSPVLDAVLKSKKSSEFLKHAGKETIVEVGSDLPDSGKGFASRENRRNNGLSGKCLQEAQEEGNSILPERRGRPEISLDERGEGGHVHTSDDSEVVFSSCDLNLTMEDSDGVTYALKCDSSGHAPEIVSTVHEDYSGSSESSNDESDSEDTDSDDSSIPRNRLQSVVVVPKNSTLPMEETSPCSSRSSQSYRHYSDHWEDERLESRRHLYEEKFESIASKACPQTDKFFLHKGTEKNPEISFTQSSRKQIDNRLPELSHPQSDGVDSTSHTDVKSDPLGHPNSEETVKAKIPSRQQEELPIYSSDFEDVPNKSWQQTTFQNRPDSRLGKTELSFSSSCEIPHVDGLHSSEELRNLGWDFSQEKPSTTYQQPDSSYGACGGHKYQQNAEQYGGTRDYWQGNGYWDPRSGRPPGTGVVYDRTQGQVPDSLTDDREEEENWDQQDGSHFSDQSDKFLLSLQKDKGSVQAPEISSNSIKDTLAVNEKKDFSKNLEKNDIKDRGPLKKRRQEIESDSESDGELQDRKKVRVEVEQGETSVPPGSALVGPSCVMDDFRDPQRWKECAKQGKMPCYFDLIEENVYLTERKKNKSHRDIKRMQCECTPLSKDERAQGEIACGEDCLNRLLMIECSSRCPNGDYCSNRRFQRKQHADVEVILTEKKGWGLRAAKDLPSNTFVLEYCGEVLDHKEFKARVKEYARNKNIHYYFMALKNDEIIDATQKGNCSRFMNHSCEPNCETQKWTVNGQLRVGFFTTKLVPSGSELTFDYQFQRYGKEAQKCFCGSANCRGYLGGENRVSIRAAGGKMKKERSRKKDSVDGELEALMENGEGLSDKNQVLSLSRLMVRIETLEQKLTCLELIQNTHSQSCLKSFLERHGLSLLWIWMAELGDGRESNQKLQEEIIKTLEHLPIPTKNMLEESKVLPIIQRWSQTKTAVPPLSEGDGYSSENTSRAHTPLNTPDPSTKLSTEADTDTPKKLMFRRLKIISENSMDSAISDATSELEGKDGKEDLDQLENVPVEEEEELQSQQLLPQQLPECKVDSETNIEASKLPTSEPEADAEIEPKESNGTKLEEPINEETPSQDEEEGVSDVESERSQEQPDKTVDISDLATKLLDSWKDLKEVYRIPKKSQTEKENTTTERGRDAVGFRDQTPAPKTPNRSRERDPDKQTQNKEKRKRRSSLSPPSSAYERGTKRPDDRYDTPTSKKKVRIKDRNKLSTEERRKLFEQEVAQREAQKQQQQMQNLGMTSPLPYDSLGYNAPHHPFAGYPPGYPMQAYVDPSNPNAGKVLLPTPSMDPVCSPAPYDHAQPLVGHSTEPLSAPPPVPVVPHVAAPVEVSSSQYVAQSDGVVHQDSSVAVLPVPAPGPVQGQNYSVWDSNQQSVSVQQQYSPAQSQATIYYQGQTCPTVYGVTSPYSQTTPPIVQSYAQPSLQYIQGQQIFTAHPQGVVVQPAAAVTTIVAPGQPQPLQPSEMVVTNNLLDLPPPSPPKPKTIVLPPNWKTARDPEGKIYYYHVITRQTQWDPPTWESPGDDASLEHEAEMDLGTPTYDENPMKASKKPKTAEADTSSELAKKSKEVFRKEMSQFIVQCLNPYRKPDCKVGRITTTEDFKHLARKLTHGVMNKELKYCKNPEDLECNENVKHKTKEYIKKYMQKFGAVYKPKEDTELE

The assay addresses histone methyltransferase SET domain containing 2 (SETD2) (Homo sapiens, UniProt Q9BYW2). Put plainly: primary screen, binary call; higher = more effect of the substance. Here is the method: The Chemiluminescence assay evaluates SETD2 specific tri -methylation activity towards histone H3K36. The kit consist s of recombinant SETD2, S-adenosylmethionine and a specific H3K36me3 antibody and was performed according to the manufacturer’s protocol (Catalo g- No. 52060, https://bpsbioscience.com/setd2 -chemiluminescent-assay-kit-52060). Values were blank corrected and normalized . Enzymatic activities were calculated relative to the positive control of the kit (full enzymatic activity) and to the known SET doma in inhibitor Sinefungin28 used as negative control (complete enzymatic activity inhibition). Compounds used were diluted in DMSO.
With `Nc1ccc(-c2ccccc2)cc1C(=O)O`, the SETD2 is 0.

Regarding `Cn1c(CO)nc2ccccc21`, the SETD2 is 0.

As for `COc1cccc(NC2=NCCCCC2)c1`, the SETD2 is 0.

Consider `c1ccc2oc(C3CCCNC3)nc2c1` (centres unmarked), for which the SETD2 was 0.

Turning to `O=C1CCCc2occc21`, the SETD2 is 0.

Turning to `c1ccc(-c2ccncc2)cc1`, the SETD2 was 0.

Consider `Oc1ccc(C2CCNCC2)cc1`, for which the SETD2 was 0.

Turning to `Cc1ccc(CCNc2ccccc2)cn1`, the SETD2 is 0.

With `CCN(CC)c1cccc(C)c1`, the SETD2 was 0.

With `O=C(O)CC1CCC(=O)N1` (centres unmarked), the SETD2 is 0.

`C1=C[C@H]2O[C@@H]1c1ccccc12`: the SETD2 is 0.
